# Reference: PubChem BioAssay (EPA / NIEHS)
# Records with an inconclusive call do not appear. The source made the active and inactive calls. Rule for the calls: active = hit-call score of the fitted dose curve at least 0.9, where 1 is the maximum; inconclusive = response in the unintended direction; inactive = score below 0.9.
# Assay: ACEA_AR_antagonist_AUC_viability: ACEA Biosciences xCELLigence Real-Time Cell Analysis on Androgen Receptor Antagonism for Viability (AID 2283776);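 note: 22Rv1 human prostate cancer cells growing on impedance electrode plates; hits lower the growth signal relative to DMSO meaning cytotoxicity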
# In short: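 Impedance read-out (RT-CES): area under growth curve at 80 h post-dose, loss of signal scored vs DMSO baseline. 22Rv1 cells; 8-pt 1:4 series, top 100 uM final, ≤0.5% DMSO; biological duplicate.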
Compound,AC50,outcome
O=C1CCC(C2CCCCC2)CC1,74.1 µM (active),–
O=C(OCCCCCCOC(=O)c1ccccc1)c1ccccc1,71.5 µM (active),–
O=C(Nc1ccc(Cl)cc1)Nc1ccc(Cl)c(Cl)c1,5.85 µM (active),–
COc1cc(C(=O)NC2CCN(C)CC2)ccc1Nc1ncc2c(n1)N(C1CCCC1)CC(F)(F)C(=O)N2C,0.00297 µM (active),–
O=C(O)c1ccccc1-n1cc(C(=O)O)c(=O)c2cc(Nc3c(F)cc(F)cc3Cl)c(Cl)cc21,–,inactive
Cc1ccc2oc(CN(Cc3ccccc3)C(=O)Nc3c(F)cc(F)cc3F)c(-c3ccc(Cl)cc3)c2c1,14.1 µM (active),–
O=c1c(-c2ccc(O)cc2)coc2cc(O)cc(O)c12,28.8 µM (active),–
CCCCCCCCOC(=O)c1cc(O)c(O)c(O)c1,13.5 µM (active),–
O=C(O)Cc1cc(I)c(Oc2ccc(O)c(I)c2)c(I)c1,20.3 µM (active),–
CN1C(=O)N(c2ccccc2Br)Cc2cnc(Nc3ccc4c(c3)OCC(CO)O4)nc21 (stereo unspecified),12.7 µM (active),–
c1ccc(C[n+]2cccc3ccccc32)cc1,82.3 µM (active),–
CC(C)(c1cc(Br)c(O)c(Br)c1)c1cc(Br)c(O)c(Br)c1,24.3 µM (active),–
CC1=CC(=O)/C(=C(/C)O)C(=O)O1,–,inactive
CC[C@@H]1C[C@H](N(Cc2cc(C(F)(F)F)cc(C(F)(F)F)c2)C(C)=O)c2cc(C(F)(F)F)ccc2N1C(=O)OC(C)C,–,inactive
CCCCOC(=O)CC(CC(=O)OCCCC)(OC(C)=O)C(=O)OCCCC,–,inactive
COc1ccc2cc(S(=O)(=O)N[C@H](CC(=O)N[C@H](Cc3ccc(CN4[C@H](C)CCC[C@@H]4C)cc3)C(=O)N(C)C(C)C)c3ccc4c(c3)OCO4)ccc2c1,9.32 µM (active),–
